Source: PubChem BioAssay (Tox21)
“And” between values parts separate entries of the source, which are not always exact repeats. Equal entries are not always repeated. Records with an inconclusive call do not appear. The source made the active and inactive calls. Unless noted, calls come from the whole dose curve; as a rule, active = well fitted curve in the direction sought with a large enough effect in the repeat runs; inconclusive = weak or mixed curves; inactive = no such curve, though single readings can be large; an effect the other way counts as inactive or inconclusive.

How the values were obtained:
[1] = qHTS assay to identify small molecule antagonists of the estrogen related receptor (ERR) signaling pathway from Tox21 library - cell viability counter screen (AID 1224834); note: nearly all actives have a fitted effect of over 30% in size; note: potency is the fitted concentration of half-maximal effect
Procedure, shortened: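 Counter screen run in ERR cells (2,000 cells/well): cells pre-incubated 6 h, then treated with compounds for 17.5 h at 37 C. Fluorescence was read 30 min after CellTiter-Fluor addition.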

[2] = target: Luciferin 4-monooxygenase (Photinus pyralis) (UniProt P08659); experiment: qHTS assay to identify small molecule inhibitors of firefly luciferase (AID 1224835); note: nearly all actives have a fitted effect of over 25% in size; note: potency is the fitted concentration of half-maximal effect
Chain of Luciferin 4-monooxygenase (Photinus pyralis) (P08659 whole entry, looked up): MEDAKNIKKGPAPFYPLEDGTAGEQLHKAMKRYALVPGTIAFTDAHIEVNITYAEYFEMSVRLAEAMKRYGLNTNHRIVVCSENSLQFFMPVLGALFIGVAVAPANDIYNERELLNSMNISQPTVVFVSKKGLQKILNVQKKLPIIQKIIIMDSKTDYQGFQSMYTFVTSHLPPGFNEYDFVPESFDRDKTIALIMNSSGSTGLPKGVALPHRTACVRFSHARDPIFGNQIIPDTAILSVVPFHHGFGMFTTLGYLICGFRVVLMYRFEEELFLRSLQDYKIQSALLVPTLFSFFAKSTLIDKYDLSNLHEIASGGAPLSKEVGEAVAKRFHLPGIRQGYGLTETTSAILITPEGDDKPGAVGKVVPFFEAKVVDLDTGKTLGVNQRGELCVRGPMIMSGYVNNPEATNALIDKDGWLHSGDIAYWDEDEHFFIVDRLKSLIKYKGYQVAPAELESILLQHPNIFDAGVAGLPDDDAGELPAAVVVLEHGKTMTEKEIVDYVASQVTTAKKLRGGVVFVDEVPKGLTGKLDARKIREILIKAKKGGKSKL
Procedure, shortened: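 Quantitative HTS format; KM concentrations of both substrates. Purified P. pyralis FLuc activity quantified from luminescence images.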

[3] = qHTS assay to identify small molecule agonists of the constitutive androstane receptor (CAR) signaling pathway - cell viability counter screen (AID 1224836); note: nearly all actives have a fitted effect of over 45% in size
Procedure, shortened: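 23 h treatment, 37 C, 5% CO2. Cell line: HepG2 stably expressing hCAR with a CYP2B6-2.2kb construct. Co-treatment: PK11195, 0.75 uM final. Read-out: CellTiter-Fluor fluorescence intensity.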

[4] = qHTS assay to identify small molecule antagonists of the estrogen related receptor signaling pathway with the pleiotropic PPARgamma coactivator (PGC) from Tox21 10K library - cell viability counter screen (AID 1224840; active = well fitted cell-killing curve with a large enough effect in the repeat runs, not every such curve was filed as active; note: nearly all actives have a fitted effect of over 40% in size)
Procedure, shortened: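 Readout: fluorescence intensity from CellTiter-Fluor after 30 min at 37 C/5% CO2. Preceded by 17.5 h treatment of PGC/ERR cells with DMSO-dissolved compounds, added 6 h post-seeding.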

[5] = qHTS assay to identify small molecule antagonists of the estrogen related receptor signaling pathway with the pleiotropic PPARgamma coactivator (PGC) from Tox21 10K library (AID 1224841; call rule not given here; note: actives are mostly falling curves and most rising ones were filed inactive; nearly all actives have a fitted effect of over 50% in size)
Procedure, shortened: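 One-Glo luminescence, measured after half an hour at room temperature, quantified reporter output of PGC/ERR cells. These had been plated at 2,000 per well, incubated 6 h, dosed with compounds in DMSO, then kept 18 h at 37 C.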

[6] = qHTS assay to identify small molecule agonists of the estrogen related receptor signaling pathway with the pleiotropic PPARgamma coactivator (PGC) from Tox21 10K library (AID 1224842); note: nearly all actives have a fitted effect of over 15% in size
Procedure, shortened: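 PGC/ERR reporter cells (NTP line) were seeded 2,000 per well, rested 6 h at 37 C/5% CO2, then pin-dosed with compounds in DMSO for 18 h at 37 C; luciferase read by One-Glo luminescence after 30 min at room temperature.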

[7] = target: Thyrotropin receptor (Homo sapiens) (UniProt P16473); experiment: qHTS assay to identify small molecule agonists of the thyroid stimulating hormone receptor (TSHR) signaling pathway (AID 1224843; calls by dose curve; note: nearly all actives have a fitted effect of over 45% in size)
Chain of Thyrotropin receptor (Homo sapiens) (P16473 whole entry, looked up): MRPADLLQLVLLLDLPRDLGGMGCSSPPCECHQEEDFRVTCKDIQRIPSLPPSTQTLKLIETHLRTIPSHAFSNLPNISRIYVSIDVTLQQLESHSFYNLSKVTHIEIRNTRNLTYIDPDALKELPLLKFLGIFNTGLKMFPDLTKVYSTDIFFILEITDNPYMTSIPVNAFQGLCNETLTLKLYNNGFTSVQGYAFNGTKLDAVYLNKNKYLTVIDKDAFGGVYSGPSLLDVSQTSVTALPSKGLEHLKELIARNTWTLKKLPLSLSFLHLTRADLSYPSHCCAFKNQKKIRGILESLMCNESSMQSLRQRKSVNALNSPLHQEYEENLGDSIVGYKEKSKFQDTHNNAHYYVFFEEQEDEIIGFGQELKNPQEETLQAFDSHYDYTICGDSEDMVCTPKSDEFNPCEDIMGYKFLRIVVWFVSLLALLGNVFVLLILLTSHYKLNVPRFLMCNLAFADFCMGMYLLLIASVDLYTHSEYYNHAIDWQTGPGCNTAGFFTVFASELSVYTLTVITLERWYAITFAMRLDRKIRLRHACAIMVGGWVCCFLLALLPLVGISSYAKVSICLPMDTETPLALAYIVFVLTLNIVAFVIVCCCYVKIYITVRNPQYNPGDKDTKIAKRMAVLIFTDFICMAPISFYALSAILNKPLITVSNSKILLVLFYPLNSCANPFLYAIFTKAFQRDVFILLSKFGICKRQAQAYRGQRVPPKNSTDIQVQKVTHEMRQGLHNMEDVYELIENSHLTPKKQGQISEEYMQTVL
Procedure, shortened: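 Using 15 concentrations per compound in triplicate, cAMP production was monitored in TSHR-HEK293 cells after 30 min compound incubation at RT; HTRF reagents followed, with fluorescence intensity recorded after 1 h.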

[8] = qHTS assay to identify small molecule agonists of H2AX (AID 1224845; active = well fitted activation curve with a large enough effect in the signal ratio in the repeat runs, not every such curve was filed as active; the % refers to the signal ratio)
Procedure, shortened: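 Wild-type CHO-K1 cells plated overnight, then exposed 3 hr at 37C to compounds at 15 concentrations (0.76% DMSO). Lysed, then HTRF anti-pH2AX(S139)-cryptate/anti-H2AX-d2 detection after 24 hr at room temperature; emissions 665 and 620 nm.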

[9] = qHTS assay to identify small molecule agonists of the hypoxia (HIF-1) signaling pathway (AID 1224846; active = well fitted activation curve with a large enough effect in the signal ratio in the repeat runs, not every such curve was filed as active; the % refers to the signal ratio)
Procedure, shortened: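 ME-180 HRE-bla reporter cells; compounds in DMSO, 17 h at 37C; read-out beta-lactamase via CCF4-AM FRET.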

[10] = qHTS assay to identify small molecule agonists of H2AX - cell viability counter screen (AID 1224847; calls by dose curve; note: top concentration of the series differs between compounds; nearly all actives have a fitted effect of over 30% in size)
Procedure, shortened: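 Compounds tested at 15 concentrations were incubated 3 hr at 37C with wild-type CHO-K1 cells; cellular ATP-based luminescence (CellTiter-Glo) indicated viability.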

[11] = qHTS assay to identify small molecule antagonists of the estrogen related receptor (ERR) signaling pathway from Tox21 library (AID 1224848); note: nearly all actives have a fitted effect of over 50% in size
Procedure, shortened: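 Tox21 10K compounds in DMSO tested for ERR pathway antagonism in NTP's ERR cell line; 18 h, 37 C exposure; ONE-Glo luminescence.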

[12] = qHTS assay to identify small molecule agonists of the estrogen related receptor (ERR) signaling pathway from Tox21 library (AID 1224849; calls by dose curve; note: nearly all actives have a fitted effect of over 15% in size); conditions: ERR reporter cell line, ONE-Glo luciferase, 18 h
Procedure, shortened: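 Luciferase activity in ERR pathway reporter cells served as the agonist readout; exposure lasted 18 h at 37 C, with ONE-Glo detection after 30 min at room temperature.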

[13] = qHTS RealTime-Glo MT Cell Viability Assay in HepG2 cells - 24 hour (AID 1224867); note: nearly all actives have a fitted effect of over 50% in size
Procedure, shortened: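 Cell number in HepG2 cultures estimated from NanoLuc luminescence generated by metabolic reduction of a prosubstrate by living cells. The homogeneous, nonlytic format allowed repeated reads at 0, 8, 16, 24, 32 and 40 h of compound exposure.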

[14] = qHTS RealTime-Glo MT Cell Viability Assay in HEK293 cells - 32 hour (AID 1224868); note: top concentration of the series differs between compounds; nearly all actives have a fitted effect of over 50% in size
Procedure, shortened: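 Homogeneous bioluminescent viability format in HEK293 cells (600 cells/well). Following 5 h at 37 C/5% CO2, 23 nL compound was pintooled; the signal was measured repeatedly during 40 h incubation.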

[15] = A CellTox Green Cytotoxicity Assay to monitor cytotoxicity in HEK293 cells - 0 hour (AID 1224869); note: nearly all actives have a fitted effect of over 50% in size
Procedure, shortened: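 Real-time, in one plate: 600 HEK293 cells/well with dead-cell DNA dye, pinned compound after 5 h, 37 C incubation over 40 h; viable cells give no appreciable fluorescence.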

[16] = qHTS assay to identify small molecule agonists of the hypoxia (HIF-1) signaling pathway - cell viability counter screen (AID 1224844; calls by dose curve; note: nearly all actives have a fitted effect of over 50% in size)
Procedure, shortened: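 In this counter screen, HRE-bla ME-180 cell viability after 17 hrs of compound exposure at 37C was read by CellTiter-Glo luminescence, multiplexed with the beta-lactamase reporter measurement.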

[17] = target: Nuclear receptor subfamily 1 group I member 3 (Homo sapiens) (UniProt Q14994); experiment: qHTS assay to identify small molecule antagonists of the constitutive androstane receptor (CAR) signaling pathway (AID 1224838); note: nearly all actives have a fitted effect of over 40% in size
Chain of Nuclear receptor subfamily 1 group I member 3 (Homo sapiens) (Q14994 whole entry, looked up): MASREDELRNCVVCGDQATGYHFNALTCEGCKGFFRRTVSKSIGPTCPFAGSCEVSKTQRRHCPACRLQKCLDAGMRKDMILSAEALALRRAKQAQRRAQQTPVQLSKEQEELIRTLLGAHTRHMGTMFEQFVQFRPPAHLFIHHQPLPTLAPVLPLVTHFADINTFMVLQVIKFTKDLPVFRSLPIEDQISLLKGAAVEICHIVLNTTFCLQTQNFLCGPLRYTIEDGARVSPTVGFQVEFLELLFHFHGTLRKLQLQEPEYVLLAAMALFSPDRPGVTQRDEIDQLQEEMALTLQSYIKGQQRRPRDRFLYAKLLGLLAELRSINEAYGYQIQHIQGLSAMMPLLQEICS
Procedure, shortened: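 Inhibition of CITCO-driven (50 nM final) CYP2B6 reporter expression is measured in HepG2 cells stably carrying hCAR. Fifteen compound concentrations are applied for 24 h at 37 C, followed by luciferase luminescence.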

[18] = target: Nuclear receptor subfamily 1 group I member 3 (Homo sapiens) (UniProt Q14994); experiment: qHTS assay to identify small molecule agonists of the constitutive androstane receptor (CAR) signaling pathway (AID 1224839); note: nearly all actives have a fitted effect of over 15% in size
Procedure, shortened: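 Compounds tested at 15 concentrations on HepG2 cells stably harbouring hCAR and CYP2B6-2.2kb reporter constructs, co-treated with PK11195 (0.75 uM final), 24 h at 37 C; luminescent reporter signal quantified.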

[19] = qHTS assay to identify small molecule antagonists of the constitutive androstane receptor (CAR) signaling pathway - cell viability counter screen (AID 1224837); note: nearly all actives have a fitted effect of over 45% in size
Procedure, shortened: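 CITCO at 50 nM final was added alongside compounds (15 concentrations) to double-stable hCAR/CYP2B6-2.2kb HepG2 cells. Following 23 hr at 37 C, cell viability was quantified by CellTiter-Fluor fluorescence intensity.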
% is set by controls: 0 for no effect and ±100 for the full control effect.

COCC(C)O (stereo not drawn)
inactive: Potency [1] | Potency [2] | Potency [3] | Potency [4] | Potency [5] | Potency [6] | Potency [7] | Potency [8] | outcome [9] | Potency [10] | Potency [11] | activity change, positive = activation ([12]; at 92.4 µM (top of the series)) -0.602% and 6.16% | Potency [13] | Potency [14] | Potency [15]

CC(=O)[C@@]1(O)CC[C@H]2[C@@H]3CCC4=CC(=O)CC[C@]4(C)[C@H]3CC[C@@]21C
inactive: Potency [1] | Potency [2] | Potency [4] | Potency [7] | Potency [16] | Potency [8] | Potency [10] | Potency [13]

Cn1c([N+](=O)[O-])cnc1COC(N)=O
inactive: Potency [1] | Potency [2] | Potency [3] | Potency [17] | Potency [18] | Potency [4] | Potency [5] | Potency [6] | Potency [8] | Potency [10] | Potency [11] | Potency [13] | Potency [14] | Potency [15]

O=C(c1cc(O)c(O)c(O)c1)c1ccc(O)c(O)c1O
active: Potency [1] 54.3 µM and 54.5 µM
inactive: Potency [3] | Potency [19] | Potency [17] | Potency [18] | Potency [4] | Potency [5] | Potency [6] | outcome [9] | Potency [10] | Potency [13] | Potency [14]

O=C(Cl)c1c(Cl)c(Cl)c(C(=O)Cl)c(Cl)c1Cl
inactive: Potency [1] | Potency [2] | Potency [3] | Potency [17] | Potency [18] | Potency [4] | Potency [5] | Potency [6] | Potency [16] | Potency [8] | outcome [9] | Potency [14]

CNC[C@H](O)[C@@H](O)[C@H](O)[C@H](O)CO
inactive: Potency [1] | Potency [3] | Potency [19] | Potency [17] | Potency [18] | Potency [4] | Potency [7] | Potency [16] | Potency [8] | Potency [10] | Potency [14] | Potency [15]

C=C(C)C(=O)OCCCCCC
inactive: Potency [1] | Potency [2] | Potency [3] | Potency [19] | Potency [4] | Potency [7] | Potency [16] | Potency [8] | outcome [9] | Potency [10] | Potency [14] | Potency [15]

CCCCCCC(C)(C)S
inactive: Potency [1] | Potency [2] | Potency [3] | Potency [17] | Potency [18] | Potency [4] | Potency [7] | Potency [8] | outcome [9] | Potency [13] | Potency [14] | Potency [15]

Nc1nc2ncc(CNc3ccc(C(=O)N[C@@H](CCC(=O)O)C(=O)O)cc3)nc2c(=O)[nH]1
inactive: Potency [1] | Potency [2] | Potency [3] | Potency [17] | Potency [18] | Potency [4] | Potency [7] | Potency [8] | Potency [10] | Potency [13] | Potency [14] | Potency [15]

OCC#CCO
inactive: Potency [1] | Potency [2] | Potency [3] | Potency [19] | Potency [4] | Potency [7] | Potency [16] | Potency [8] | outcome [9] | Potency [10] | Potency [14] | Potency [15]

c1ccc2ccccc2c1
inactive: Potency [1] | Potency [2] | Potency [3] | Potency [4] | Potency [5] | Potency [6] | Potency [7] | Potency [16] | Potency [8] | outcome [9] | Potency [10] | Potency [14]

CCCCCCCCCCC=CC1CC(=O)OC1=O (stereo not drawn)
inactive: Potency [1] | Potency [3] | Potency [19] | Potency [17] | Potency [18] | Potency [4] | Potency [7] | Potency [16] | Potency [8] | outcome [9] | Potency [13] | Potency [14]

O=C(Oc1ccccc1)c1ccc(O)cc1
active: Potency [2] 35.8 µM and 35.6 µM
inactive: Potency [1] | Potency [3] | Potency [4] | Potency [7] | Potency [8] | outcome [9] | Potency [13] | Potency [14] | Potency [15]

CC1=CC[C@H]2C[C@@H]1C2(C)C
inactive: Potency [1] | Potency [2] | Potency [3] | Potency [4] | Potency [7] | Potency [16] | Potency [8] | outcome [9] | Potency [14] | Potency [15]

OCCOCCOCCOCCO
inactive: Potency [1] | Potency [2] | Potency [3] | Potency [4] | Potency [7] | Potency [8] | outcome [9] | Potency [10] | Potency [13] | Potency [14] | Potency [15]

NCCNCCNCCNCCN
inactive: Potency [1] | Potency [2] | Potency [3] | Potency [17] | Potency [18] | Potency [4] | Potency [5] | Potency [6] | Potency [7] | Potency [8] | outcome [9] | Potency [10] | activity change, positive = activation ([12]; at 8.39 µM (top of the series)) 3.41% | activity change, positive = activation ([12]; at 92.4 µM (top of the series)) 2.98% | Potency [13] | Potency [14]

CC[Si](OC(C)=O)(OC(C)=O)OC(C)=O
inactive: Potency [1] | Potency [3] | Potency [19] | Potency [17] | Potency [18] | Potency [4] | Potency [7] | Potency [16] | Potency [8] | outcome [9] | Potency [14] | Potency [15]

CCCCNC(N)=O
inactive: Potency [1] | Potency [2] | Potency [3] | Potency [17] | Potency [18] | Potency [4] | Potency [5] | Potency [6] | Potency [16] | Potency [8] | outcome [9] | Potency [10] | Potency [13] | Potency [14]

O=C(O)c1ccc([N+](=O)[O-])cc1
inactive: Potency [1] | Potency [2] | Potency [3] | Potency [17] | Potency [18] | Potency [4] | Potency [16] | Potency [8] | outcome [9] | Potency [10] | Potency [14]

OC1CCCC1
inactive: Potency [1] | Potency [3] | Potency [19] | Potency [17] | Potency [18] | Potency [4] | Potency [5] | Potency [6] | Potency [7] | Potency [16] | Potency [8] | outcome [9] | Potency [11] | activity change, positive = activation ([12]; at 92.4 µM (top of the series)) 4.85% and 0.946% | Potency [14] | Potency [15]

NC(=O)/N=N/C(N)=O
active: Potency [2] 31.8 µM and 25.2 µM
inactive: Potency [1] | Potency [3] | Potency [17] | Potency [18] | Potency [4] | Potency [5] | Potency [6] | Potency [8] | outcome [9] | Potency [10] | Potency [14] | Potency [15]
